Data reported in the supplement of paper PMC6555819.

Experiments:
Assay in all cases: PBM binding z-score (relative to random genomic background probes); higher = stronger binding; sequences stand for … in GC…GCGATTGACAGCGTAGAATGAAGG
[1] = test system: RARb homodimer (NR concentration 270 nM)
In short: (§1)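 Custom Agilent 4×180K protein-binding microarrays carried double-stranded probes, each with a 34-nt variable region. These regions held direct-repeat seeds, single-nucleotide variants, half-site ablations and random human genomic background sequences. Ligand-free nuclear receptor dimers were incubated on the arrays for 1 h, antibodies against each partner (one per run) detected binding, and scanned fluorescence was regression-normalized. Binding z-scores take the random background probes as reference.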

[2] = test system: RARg:RXRa (NR concentration 270 nM, RXRa partner concentration 90 nM)
In short: as §1

[3] = test system: RARg homodimer (NR concentration 270 nM)
In short: as §1

[4] = test system: RXRa DBDmut IVT, anti-RXR (DBD mutation: RXRa K156A/R161A, NR concentration 90 nM)
In short: as §1

[5] = test system: RXRa homodimer (NR concentration 180 nM)
In short: as §1

[6] = test system: THRa:RXRa (NR concentration 90 nM, RXRa partner concentration 90 nM)
In short: as §1

[7] = test system: THRa homodimer (NR concentration 90 nM)
In short: as §1

[8] = test system: VDR homodimer (NR concentration 270 nM)
In short: as §1

| Sequence | PBM binding z-score [1] | PBM binding z-score [2] | PBM binding z-score [3] | PBM binding z-score [4] | PBM binding z-score [5] | PBM binding z-score [6] | PBM binding z-score [7] | PBM binding z-score [8] |
| --- | --- | --- | --- | --- | --- | --- | --- | --- |
| CGTCAAAGTTCAGGGTAACGTAACAGAAAGCAGC | 3.13 | 4.04 | 4.74 | 3.74 | 2.91 | 2.14 | 0.495 | 2.51 |
| CCGACTGGGGCAGAAAGGTTACCAAACCATCCGG | 2.23 | 1.52 | 1.35 | -0.609 | 1.66 | 0.905 | -0.598 | -0.377 |
| CCTTACGGGTTAAGGTTATAGCACGGGTGGTACG | 1.42 | 1.43 | 0.999 | -0.691 | 2.18 | 2.64 | 1.75 | 0.766 |
| CCGACTAGGGCAAAGGTTACCATACTCAGTACGA | 2.48 | 3.78 | 2.11 | 0.743 | 4.2 | 2.14 | -0.117 | 0.229 |
| TCGAGTAGGTTACCAATGGGACATTCAGCTTTCT | -0.0362 | 0.634 | 0.55 | 0.448 | 0.451 | 0.207 | -0.766 | -0.643 |
| CAAATTAGGTCACCGGAAGGTCAAAGTCCGCATG | 5.53 | 8.32 | 7.57 | 2.34 | 6.18 | 4.78 | 3.89 | 3.8 |
| AGAACGAGGGCACGCTGAGTTGATAGTAGAGTAG | 1.25 | 1.99 | 2.41 | 2.07 | 1.34 | 1.9 | 0.0891 | 1.95 |
| GCTATTAGTTGAAAGGACAACCGAATGATTCTCG | 1.25 | 0.533 | 1.2 | 0.922 | 0.0459 | 0.487 | 0.292 | 0.311 |
| TAGCCTAGGTCTTGCGGGCCAGTATAGTGTCGGC | -0.413 | -0.507 | -0.639 | -1.09 | -0.623 | -0.606 | -1.12 | -1.13 |
| ACTAGCAGGGCAAGGGTCACTCAAGATTAGTCCG | 3.73 | 4.34 | 3.78 | 0.379 | 4.53 | 2.73 | -0.1 | 1.17 |
| ATATGTAGCTTACATCCGGGTCATTCAGGCTATG | 1.78 | 1.48 | 1.02 | 0.735 | 1.9 | 2.87 | 2.3 | 2.18 |
| CACGAAAGGTCGGTTGAGGTGAGTATACGGATAA | 2.56 | 2.89 | 3.15 | 0.785 | 2.36 | 5.03 | 1.69 | 0.932 |
| ACTATTAGTTTAGACGAGGGCAACCGATAGGTTG | 1.49 | 0.78 | 1.15 | 0.931 | 0.581 | 2.5 | 0.435 | 1.65 |
| ACTAGCAGGCCAAGTTTGGGTTACTCAAACAAAG | 0.5 | 0.339 | 0.295 | -0.22 | -0.21 | 0.547 | -0.383 | -0.21 |
| ATACCAAGGTGATCGTGAGGCCGTTGATACTAAC | 0.758 | 0.629 | 0.127 | 0.132 | 0.254 | 2.05 | 1.14 | 0.643 |
| AGAATGAGGTTATTAAGATAAGGGAATTGCGGTC | 0.848 | 1.41 | 0.946 | 1.84 | 1.8 | 1.95 | 0.273 | 0.849 |
| AGAACGAGGGAAATGAGTTGATAGCACGGGTGGC | -0.754 | -0.0436 | 0.0126 | -0.228 | -0.0737 | -0.188 | -0.839 | 0.141 |
| AGAACGAGGGCACGCTGTGTTGATAGCAGAGTAG | 1.05 | 1.82 | 2.12 | 1.76 | 1.23 | 1.53 | -0.0988 | 0.651 |
| CCTACCGGGCCATTCAGAGGTCATTGATCATATG | 4.14 | 4.98 | 3.36 | 0.918 | 3.86 | 3.65 | 1.73 | 4.05 |
| AACTCTAGGTAACAAGTTCAGTGAAAGAGAGGAC | 1.66 | 1.03 | 1.2 | 1.13 | 0.731 | 1.4 | 0.448 | 2.39 |
| CAAACTAGGTCACAGAGATCAAAGTCCGTGCGTA | 3.1 | 4.52 | 4.87 | 1.59 | 3.84 | 3.28 | 1.27 | 0.964 |
| CGAACTAGGTCATTGACAGCACAGTGAATAGTAA | 2.36 | 3.46 | 4.03 | 2.29 | 2.47 | 2.31 | 0.694 | 1.08 |
| CAGCTTAGGTCAGGGCCAGTATAGGAGGAACGTT | 2.93 | 3.26 | 4.25 | 0.68 | 1.75 | 3 | 1.78 | 0.105 |
| GCTAGTTGGTCAGTAAAAGATCACACACCGGTCG | 0.519 | 0.262 | 0.586 | -0.0346 | 0.0545 | -0.299 | -0.336 | -0.296 |
| ATCTCTAGGTAACCAAGTGCAGTGAATGCCGAAC | 0.232 | 0.129 | 0.205 | 0.0153 | 0.0437 | 0.515 | 0.223 | 0.337 |
| CCAGACAGGTGAAACGTAACTCAGTCTGGTACGC | 0.0638 | 0.203 | 0.432 | 0.0553 | 0.53 | -0.118 | -0.567 | -0.448 |

| Sequence | PBM binding z-score [1] | PBM binding z-score [2] | PBM binding z-score [3] | PBM binding z-score [4] | PBM binding z-score [5] | PBM binding z-score [6] | PBM binding z-score [7] | PBM binding z-score [8] |
| --- | --- | --- | --- | --- | --- | --- | --- | --- |
| TGAATAAGGTTATAAGATCAGGGAACGTTGCAAA | 0.682 | 1.59 | 1.14 | 0.444 | 1.89 | 1.79 | 0.426 | 0.135 |
| TTACCAAGGTGAAGCTCGTTGATCCCTCTGTAGA | 0.199 | 0.159 | -0.0803 | -0.864 | 0.473 | 1.57 | 0.166 | -0.835 |
| TGTCGAAGTTCAAAGGTAACGTAAGTATCCACAC | 2.43 | 4.25 | 3.04 | 3.6 | 5.18 | 2.81 | -0.0887 | 2.72 |
| CATACAGGGTCAGCTAGGTCAGAGTAGGGACGGC | 4.28 | 5.09 | 5.08 | 1.93 | 4.95 | 4.07 | 2.33 | 2.85 |
| CCTACTGGGCCATTCAGAGGTCAGTGATCATATG | 3.78 | 4 | 2.75 | 0.291 | 2.29 | 2.18 | 0.651 | 1.13 |
| TCTGCTAGGTCAGTTGGTCAGCTAACGAGCTGCC | 2.55 | 2.58 | 3.5 | 0.411 | 1.02 | 1.36 | -0.176 | -0.401 |
| ACAGACAGGTGATGAATGTAACTCAGGCTATCAT | -0.0762 | 0.375 | 0.506 | -0.126 | 0.591 | 0.0526 | -0.294 | -0.0787 |
| ATCGAAAGGTCGACGAGGTGGGTATACACCGTTT | 2.71 | 4.03 | 3.85 | 0.746 | 4.17 | 2.51 | -0.214 | 0.638 |
| CCGGACAGGTGAGAAGGTAACTCAGCCTCGATTA | 0.613 | 0.4 | 0.787 | -0.0237 | 0.117 | 0.16 | 0.35 | -0.222 |
| TGGAGTAGGTTACCAATGGGGCATTCAGCTTTCT | 1.16 | 1.4 | 0.805 | -0.418 | 0.605 | 0.403 | -0.198 | -0.00533 |
| CAGCCTAGGTCAGGCCCAGTATAGGAGGAACGTT | 2.11 | 2.54 | 3.21 | -0.298 | 1.14 | 1.66 | 0.183 | -0.788 |
| AATACAGGTTCATCGTAGGCCAGAGTACGCACAG | 1.46 | 2.54 | 1.39 | 4.66 | 3.17 | 3.66 | 0.0172 | 5.45 |
| CCTCGGAGGACAACAGGAGGTTAGAGCTGCCAGA | 1.12 | 0.878 | 1.47 | 0.257 | -0.0815 | 1.19 | 0.00678 | 0.0214 |
| GCTCGGAGGACAAGATCAGAGCTTTGTCCGTAGA | -0.303 | -0.459 | 0.204 | -0.708 | -0.639 | 0.191 | -0.651 | -0.587 |
| ACTATTAGTTGACTTAGGGCACCCGATACGACGC | 0.58 | 0.574 | 0.897 | 0.79 | 0.316 | 0.993 | 0.664 | 0.399 |
| TTACCAAGGTGAGATGAGGTCGTTGATCCAACTC | 1.54 | 1.49 | 1.26 | 0.446 | 1.85 | 4.77 | 2 | 2.31 |
| TCTTGTAGATCAACAGGAGGTTAAGAAAGATCGA | 0.548 | 0.934 | 0.306 | 0.35 | 0.762 | 0.782 | -0.703 | -0.387 |
| CGTCCAAGGTAAAGGTCAGTGAAAGAGACTCGAA | 4.43 | 4.58 | 5.49 | 0.687 | 4.48 | 3.2 | 0.7 | 0.765 |
| TCTAGTTGGTCAAAGGTCACACACTCGAAATGCG | 5.02 | 7.09 | 6.36 | 2.05 | 7.71 | 4.06 | 1.95 | 2.94 |
| ATCGAAAGGTCGTAGGTGAGTATACCCACCCGAA | 2.79 | 4.48 | 3.9 | 1.21 | 5.28 | 2.5 | 0.0179 | 1.21 |
| CGAACTAGGTCAAGCACAGTGAATCTCCGCACGC | 2.96 | 4.27 | 4.61 | 1.82 | 2.84 | 2.72 | 1.27 | 0.357 |
| ATCGAAAGGTCGACGAGGTGAGTATACACCGTTT | 3.04 | 4.03 | 3.9 | 1.38 | 4.46 | 3.84 | 0.669 | 0.929 |
| CGTCCAAGGTCAAAGCTAGGTCAGTGAAAGCATT | 5.03 | 7.9 | 7.36 | 4.1 | 6.47 | 4.57 | 2.86 | 3.7 |
| CCTAGTTGGTCAGTAGGTCACACACCGGATATGA | 3.59 | 3.58 | 3.25 | 0.459 | 2.79 | 2.1 | 1.32 | 1.29 |
| CTACCAAGGTGAACAAGGTCGTAGATTACTATTC | 1.98 | 2 | 1.6 | 0.741 | 2.24 | 3.24 | 1.88 | 1.72 |
| TAGCCTAGGTCATGGGCCAGTATACCACGCGAAC | 2.71 | 4.27 | 4.78 | 0.316 | 3.57 | 2.93 | 1.3 | 0.506 |
